Reference: paper PMC11006913
Residue numbers refer to the chain shown, from its start.

Assays:
Test in all cases: PBM; 200 nM protein, PBS
Details in all cases: dsDNA, one strand shown
[1] = target: HOXB4 (Homo sapiens, UniProt P17483 148-234)
[2] = target: HOXB4 (Homo sapiens, UniProt P17483 148-234, V174I)
[3] = target: T1, PAX4 (Homo sapiens, UniProt O43316 9-242, R200K)
T1 sequence: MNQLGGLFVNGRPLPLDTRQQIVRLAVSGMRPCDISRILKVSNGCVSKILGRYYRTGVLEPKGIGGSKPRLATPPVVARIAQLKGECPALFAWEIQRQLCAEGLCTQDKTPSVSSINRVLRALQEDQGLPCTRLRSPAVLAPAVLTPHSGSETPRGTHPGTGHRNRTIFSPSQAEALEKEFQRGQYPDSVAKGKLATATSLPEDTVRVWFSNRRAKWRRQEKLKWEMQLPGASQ

[4] = target: T2, PAX4 (Homo sapiens, UniProt O43316 9-242)
T2 sequence: T1 sequence with K192R

[5] = target: T3, PAX4 (Homo sapiens, UniProt O43316 9-242, R200Q)
T3 sequence: T1 sequence with K192Q

[6] = target: T4, PAX4 (Homo sapiens, UniProt O43316 9-242, F177V)
T4 sequence: T1 sequence with F169V, K192R

[7] = target: T5, PAX4 (Homo sapiens, UniProt O43316 9-242, F177Y)
T5 sequence: T1 sequence with F169Y, K192R

[8] = target: T6, PAX4 (Homo sapiens, UniProt O43316 9-242, R227W)
T6 sequence: T1 sequence with K192R, R219W

[9] = target: HOXB6 (Homo sapiens, UniProt P17509 132-218, K202E)
[10] = target: ALX1 (Homo sapiens, UniProt Q15699 118-204, L144V)
[11] = target: ALX3 (Homo sapiens, UniProt O95076 139-225, N203Q)
[12] = target: ALX1 (Homo sapiens, UniProt Q15699 118-204, L144R)
[13] = target: ALX3 (Homo sapiens, UniProt O95076 139-225)
[14] = target: ALX3 (Homo sapiens, UniProt O95076 139-225, L168Q)
[15] = target: ALX3 (Homo sapiens, UniProt O95076 139-225, L168V)
[16] = target: ALX1 (Homo sapiens, UniProt Q15699 118-204)
[17] = target: ALX3 (Homo sapiens, UniProt O95076 139-225, N203S)
[18] = target: HOXB6 (Homo sapiens, UniProt P17509 132-218)
[19] = target: HOXA2 (Homo sapiens, UniProt O43364 129-215, R185T)
[20] = target: HOXD13 (Homo sapiens, UniProt P35453 263-343, T313R)
[21] = target: HOXA2 (Homo sapiens, UniProt O43364 129-215, R185K)
[22] = target: HOXD13 (Homo sapiens, UniProt P35453 263-343)
[23] = target: HOXD13 (Homo sapiens, UniProt P35453 263-343, T313A)
[24] = target: HOXA2 (Homo sapiens, UniProt O43364 129-215, Y150S)
[25] = target: HOXA2 (Homo sapiens, UniProt O43364 129-215)
Chain of HOXA2 (Homo sapiens, UniProt O43364 129-215) (O43364 129-215): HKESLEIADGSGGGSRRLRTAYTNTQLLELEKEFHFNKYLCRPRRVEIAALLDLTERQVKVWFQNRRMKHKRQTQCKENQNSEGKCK

Chain of HOXB4 (Homo sapiens, UniProt P17483 148-234, V174I) (P17483 148-234 V174I): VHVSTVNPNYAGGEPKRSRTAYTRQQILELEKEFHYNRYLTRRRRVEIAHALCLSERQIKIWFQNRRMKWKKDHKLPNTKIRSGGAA
Chain of HOXB4 (Homo sapiens, UniProt P17483 148-234) (P17483 148-234): as the sequence (P17483 148-234 V174I) above, with I27V counted along it
Chain of ALX3 (Homo sapiens, UniProt O95076 139-225, L168V) (O95076 139-225 L168V): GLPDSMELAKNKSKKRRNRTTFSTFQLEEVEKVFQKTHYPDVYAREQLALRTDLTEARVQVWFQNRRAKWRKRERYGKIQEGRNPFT
Chain of ALX3 (Homo sapiens, UniProt O95076 139-225, L168Q) (O95076 139-225 L168Q): as the sequence (O95076 139-225 L168V) above, with V30Q counted along it
Chain of ALX3 (Homo sapiens, UniProt O95076 139-225, N203Q) (O95076 139-225 N203Q): as the sequence (O95076 139-225 L168V) above, with V30L, N65Q counted along it
Chain of ALX3 (Homo sapiens, UniProt O95076 139-225) (O95076 139-225): as the sequence (O95076 139-225 L168V) above, with V30L counted along it
Chain of ALX3 (Homo sapiens, UniProt O95076 139-225, N203S) (O95076 139-225 N203S): as the sequence (O95076 139-225 L168V) above, with V30L, N65S counted along it
Chain of HOXD13 (Homo sapiens, UniProt P35453 263-343, T313A) (P35453 263-343 T313A): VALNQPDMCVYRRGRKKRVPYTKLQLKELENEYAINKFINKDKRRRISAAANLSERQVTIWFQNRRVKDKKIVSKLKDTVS
Chain of HOXD13 (Homo sapiens, UniProt P35453 263-343, T313R) (P35453 263-343 T313R): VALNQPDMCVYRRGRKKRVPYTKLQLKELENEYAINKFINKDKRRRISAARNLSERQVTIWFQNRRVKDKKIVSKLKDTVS
Chain of ALX1 (Homo sapiens, UniProt Q15699 118-204, L144V) (Q15699 118-204 L144V): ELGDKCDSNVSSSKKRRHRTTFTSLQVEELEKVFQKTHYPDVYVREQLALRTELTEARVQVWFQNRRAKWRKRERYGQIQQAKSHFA
Chain of ALX1 (Homo sapiens, UniProt Q15699 118-204) (Q15699 118-204): as the sequence (Q15699 118-204 L144V) above, with V27L counted along it
Chain of HOXA2 (Homo sapiens, UniProt O43364 129-215, R185K) (O43364 129-215 R185K): as the sequence (O43364 129-215) above, with R57K counted along it
Chain of HOXB6 (Homo sapiens, UniProt P17509 132-218, K202E) (P17509 132-218 K202E): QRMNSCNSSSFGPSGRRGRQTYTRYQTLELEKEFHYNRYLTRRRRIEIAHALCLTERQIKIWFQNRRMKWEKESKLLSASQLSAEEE
Chain of HOXA2 (Homo sapiens, UniProt O43364 129-215, Y150S) (O43364 129-215 Y150S): as the sequence (O43364 129-215) above, with Y22S counted along it
Chain of HOXB6 (Homo sapiens, UniProt P17509 132-218) (P17509 132-218): as the sequence (P17509 132-218 K202E) above, with E71K counted along it
Chain of HOXA2 (Homo sapiens, UniProt O43364 129-215, R185T) (O43364 129-215 R185T): as the sequence (O43364 129-215) above, with R57T counted along it
Chain of ALX1 (Homo sapiens, UniProt Q15699 118-204, L144R) (Q15699 118-204 L144R): as the sequence (Q15699 118-204 L144V) above, with V27R counted along it
Chain of HOXD13 (Homo sapiens, UniProt P35453 263-343) (P35453 263-343): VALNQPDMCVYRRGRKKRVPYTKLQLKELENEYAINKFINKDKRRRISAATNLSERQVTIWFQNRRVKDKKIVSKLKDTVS

AATCAAGG
binding signal [1]: 10.3 upbm affinity estimate (log intensity, higher = more binding, comparable within an allelic series) | binding signal [2]: 10.5 upbm affinity estimate (log intensity, higher = more binding, comparable within an allelic series)

AATGTACC
binding signal [1]: 10.2 upbm affinity estimate (log intensity, higher = more binding, comparable within an allelic series) | binding signal [2]: 10.3 upbm affinity estimate (log intensity, higher = more binding, comparable within an allelic series)

CCTGCCCC
binding signal [1]: 7.51 upbm affinity estimate (log intensity, higher = more binding, comparable within an allelic series) | binding signal [3]: 9.03 upbm affinity estimate (log intensity, higher = more binding, comparable within an allelic series) | binding signal [4]: 9.15 upbm affinity estimate (log intensity, higher = more binding, comparable within an allelic series) | binding signal [2]: 7.65 upbm affinity estimate (log intensity, higher = more binding, comparable within an allelic series) | binding signal [5]: 9.01 upbm affinity estimate (log intensity, higher = more binding, comparable within an allelic series) | binding signal [6]: 9.07 upbm affinity estimate (log intensity, higher = more binding, comparable within an allelic series) | binding signal [7]: 9 upbm affinity estimate (log intensity, higher = more binding, comparable within an allelic series) | binding signal [8]: 9.13 upbm affinity estimate (log intensity, higher = more binding, comparable within an allelic series)

ACCCCCGT
binding signal [1]: 7.65 upbm affinity estimate (log intensity, higher = more binding, comparable within an allelic series) | binding signal [9]: 8.84 upbm affinity estimate (log intensity, higher = more binding, comparable within an allelic series) | binding signal [2]: 7.64 upbm affinity estimate (log intensity, higher = more binding, comparable within an allelic series) | binding signal [10]: 6.28 upbm affinity estimate (log intensity, higher = more binding, comparable within an allelic series) | binding signal [11]: 7.64 upbm affinity estimate (log intensity, higher = more binding, comparable within an allelic series) | binding signal [12]: 6.2 upbm affinity estimate (log intensity, higher = more binding, comparable within an allelic series) | binding signal [13]: 7.58 upbm affinity estimate (log intensity, higher = more binding, comparable within an allelic series) | binding signal [14]: 7.58 upbm affinity estimate (log intensity, higher = more binding, comparable within an allelic series) | binding signal [15]: 7.57 upbm affinity estimate (log intensity, higher = more binding, comparable within an allelic series) | binding signal [16]: 6.29 upbm affinity estimate (log intensity, higher = more binding, comparable within an allelic series) | binding signal [17]: 7.61 upbm affinity estimate (log intensity, higher = more binding, comparable within an allelic series) | binding signal [18]: 8.76 upbm affinity estimate (log intensity, higher = more binding, comparable within an allelic series)

CGGGGGGA
binding signal [1]: 7.79 upbm affinity estimate (log intensity, higher = more binding, comparable within an allelic series) | binding signal [19]: 7.04 upbm affinity estimate (log intensity, higher = more binding, comparable within an allelic series) | binding signal [2]: 7.87 upbm affinity estimate (log intensity, higher = more binding, comparable within an allelic series) | binding signal [20]: 8.99 upbm affinity estimate (log intensity, higher = more binding, comparable within an allelic series) | binding signal [21]: 10.1 upbm affinity estimate (log intensity, higher = more binding, comparable within an allelic series) | binding signal [22]: 9.17 upbm affinity estimate (log intensity, higher = more binding, comparable within an allelic series) | binding signal [23]: 9.29 upbm affinity estimate (log intensity, higher = more binding, comparable within an allelic series) | binding signal [24]: 10.3 upbm affinity estimate (log intensity, higher = more binding, comparable within an allelic series) | binding signal [25]: 7.09 upbm affinity estimate (log intensity, higher = more binding, comparable within an allelic series)

CACGAGCC
binding signal [1]: 7.81 upbm affinity estimate (log intensity, higher = more binding, comparable within an allelic series) | binding signal [2]: 7.69 upbm affinity estimate (log intensity, higher = more binding, comparable within an allelic series)

ATTGATCC
binding signal [1]: 10.1 upbm affinity estimate (log intensity, higher = more binding, comparable within an allelic series) | binding signal [2]: 10 upbm affinity estimate (log intensity, higher = more binding, comparable within an allelic series)

CGCTGGCC
binding signal [1]: 7.45 upbm affinity estimate (log intensity, higher = more binding, comparable within an allelic series) | binding signal [3]: 8.99 upbm affinity estimate (log intensity, higher = more binding, comparable within an allelic series) | binding signal [4]: 9.12 upbm affinity estimate (log intensity, higher = more binding, comparable within an allelic series) | binding signal [2]: 7.53 upbm affinity estimate (log intensity, higher = more binding, comparable within an allelic series) | binding signal [11]: 7.62 upbm affinity estimate (log intensity, higher = more binding, comparable within an allelic series) | binding signal [5]: 9.12 upbm affinity estimate (log intensity, higher = more binding, comparable within an allelic series) | binding signal [6]: 9.1 upbm affinity estimate (log intensity, higher = more binding, comparable within an allelic series) | binding signal [13]: 7.39 upbm affinity estimate (log intensity, higher = more binding, comparable within an allelic series) | binding signal [7]: 9.14 upbm affinity estimate (log intensity, higher = more binding, comparable within an allelic series) | binding signal [14]: 7.58 upbm affinity estimate (log intensity, higher = more binding, comparable within an allelic series) | binding signal [15]: 7.61 upbm affinity estimate (log intensity, higher = more binding, comparable within an allelic series) | binding signal [8]: 9.18 upbm affinity estimate (log intensity, higher = more binding, comparable within an allelic series) | binding signal [17]: 7.65 upbm affinity estimate (log intensity, higher = more binding, comparable within an allelic series)
